# Tests used:
# Assay in all cases: DAPPL (digital affinity profiling via proximity ligation, sequencing); 10 mM Tris-HCl pH 7.5, 50 mM NaCl, 1 mM DTT, 4% glycerol, room temperature, 30 min; GST-TFs on glutathione beads, 16-mer random dsDNA library, 0.1% formaldehyde crosslink after washing; high values mean tight binding
# Conditions in all cases: protein: recombinant; tags: N-terminal GST; dsDNA, one strand shown
# FLI1 = target: T1, FLI1 (Homo sapiens, UniProt Q01543 1-452)
# T1 sequence: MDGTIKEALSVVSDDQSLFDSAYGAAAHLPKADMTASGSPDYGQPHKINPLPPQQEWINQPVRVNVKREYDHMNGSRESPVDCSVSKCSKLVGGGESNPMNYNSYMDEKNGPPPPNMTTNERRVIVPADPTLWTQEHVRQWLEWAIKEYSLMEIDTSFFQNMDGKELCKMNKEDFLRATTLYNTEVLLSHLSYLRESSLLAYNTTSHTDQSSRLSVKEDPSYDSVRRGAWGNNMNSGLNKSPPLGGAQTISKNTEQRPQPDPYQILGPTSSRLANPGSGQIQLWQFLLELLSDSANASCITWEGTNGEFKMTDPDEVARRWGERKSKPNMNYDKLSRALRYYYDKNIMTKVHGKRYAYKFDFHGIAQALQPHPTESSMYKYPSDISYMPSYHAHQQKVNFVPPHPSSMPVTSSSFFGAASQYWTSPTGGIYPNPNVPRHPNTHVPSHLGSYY
# In short: (§1)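 Pools were built from human transcription factors expressed in yeast as GST fusions, captured on glutathione beads and DNA-barcoded, along with a tag-only sample. Incubation with 200 nmole of a 16-mer random double-stranded DNA library lasted 30 min at room temperature in Tris/NaCl/DTT/glycerol buffer, and was followed by washing, 0.1% formaldehyde crosslinking, proximity ligation, PCR amplification and Illumina NextSeq500 sequencing. Binding signal is the quotient of each hexamer's read frequency for a factor and its frequency for the tag-only sample.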
# ELK1 = target: T2, ELK1 (Homo sapiens, UniProt P19419 1-428)
# T2 sequence: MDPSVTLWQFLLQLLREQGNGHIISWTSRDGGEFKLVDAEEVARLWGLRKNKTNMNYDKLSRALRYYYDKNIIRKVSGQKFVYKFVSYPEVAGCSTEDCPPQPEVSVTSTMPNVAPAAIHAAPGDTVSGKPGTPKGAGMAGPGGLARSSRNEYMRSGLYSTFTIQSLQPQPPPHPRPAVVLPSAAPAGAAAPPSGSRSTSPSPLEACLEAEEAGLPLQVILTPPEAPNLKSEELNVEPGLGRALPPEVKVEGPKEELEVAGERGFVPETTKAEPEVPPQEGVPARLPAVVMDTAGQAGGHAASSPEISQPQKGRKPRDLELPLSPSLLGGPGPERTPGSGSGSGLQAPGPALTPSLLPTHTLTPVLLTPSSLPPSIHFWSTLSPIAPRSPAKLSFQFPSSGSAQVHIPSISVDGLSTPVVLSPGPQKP
# In short: as §1
# GABPA = target: T3, GABPA (Homo sapiens, UniProt Q06546 1-454)
# T3 sequence: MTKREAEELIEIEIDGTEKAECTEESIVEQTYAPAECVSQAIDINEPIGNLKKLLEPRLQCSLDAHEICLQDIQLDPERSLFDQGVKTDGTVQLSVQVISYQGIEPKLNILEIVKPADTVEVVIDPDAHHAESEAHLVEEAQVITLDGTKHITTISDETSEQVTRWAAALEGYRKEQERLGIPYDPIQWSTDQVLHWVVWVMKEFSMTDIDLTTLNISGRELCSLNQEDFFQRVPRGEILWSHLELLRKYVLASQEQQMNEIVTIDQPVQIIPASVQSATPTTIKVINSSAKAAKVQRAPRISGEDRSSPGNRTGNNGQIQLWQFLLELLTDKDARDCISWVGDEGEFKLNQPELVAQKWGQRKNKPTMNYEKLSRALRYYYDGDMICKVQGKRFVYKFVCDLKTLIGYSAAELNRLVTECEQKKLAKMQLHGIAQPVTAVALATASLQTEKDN
# In short: as §1
# ERG = target: T4, ERG (Homo sapiens, UniProt P11308 1-479)
# T4 sequence: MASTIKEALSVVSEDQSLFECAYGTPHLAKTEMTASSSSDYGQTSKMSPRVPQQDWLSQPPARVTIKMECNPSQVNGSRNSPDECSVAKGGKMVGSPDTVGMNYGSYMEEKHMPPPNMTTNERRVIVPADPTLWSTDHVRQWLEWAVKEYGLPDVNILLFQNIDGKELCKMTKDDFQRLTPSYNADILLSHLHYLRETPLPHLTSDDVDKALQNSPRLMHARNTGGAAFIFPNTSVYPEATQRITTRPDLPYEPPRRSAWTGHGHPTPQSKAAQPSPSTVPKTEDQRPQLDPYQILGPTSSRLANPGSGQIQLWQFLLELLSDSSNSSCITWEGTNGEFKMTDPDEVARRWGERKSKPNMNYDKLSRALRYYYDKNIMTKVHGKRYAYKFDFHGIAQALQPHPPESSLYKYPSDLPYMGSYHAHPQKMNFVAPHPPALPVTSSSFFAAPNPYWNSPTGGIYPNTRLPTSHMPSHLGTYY
# In short: as §1
# ELF1 = ELF1 (Homo sapiens, UniProt P32519 1-619)
# In short: as §1
# EHF = target: T5, EHF (Homo sapiens, UniProt Q9NZC4 1-300)
# T5 sequence: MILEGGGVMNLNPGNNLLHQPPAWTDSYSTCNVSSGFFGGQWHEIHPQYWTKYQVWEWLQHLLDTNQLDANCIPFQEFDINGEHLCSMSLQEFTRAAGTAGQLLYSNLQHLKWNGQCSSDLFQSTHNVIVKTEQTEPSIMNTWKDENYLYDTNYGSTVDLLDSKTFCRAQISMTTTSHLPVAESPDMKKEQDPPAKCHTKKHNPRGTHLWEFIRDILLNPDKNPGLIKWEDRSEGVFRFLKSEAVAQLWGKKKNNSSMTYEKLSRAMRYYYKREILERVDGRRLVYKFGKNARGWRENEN
# In short: as §1
# SPI1 = SPI1 (Homo sapiens, UniProt P17947 1-270)
# In short: as §1
# SPIB = SPIB (Homo sapiens, UniProt Q01892 1-262)
# In short: as §1
# ELK3 = target: T6, ELK3 (Homo sapiens, UniProt P41970 1-407)
# T6 sequence: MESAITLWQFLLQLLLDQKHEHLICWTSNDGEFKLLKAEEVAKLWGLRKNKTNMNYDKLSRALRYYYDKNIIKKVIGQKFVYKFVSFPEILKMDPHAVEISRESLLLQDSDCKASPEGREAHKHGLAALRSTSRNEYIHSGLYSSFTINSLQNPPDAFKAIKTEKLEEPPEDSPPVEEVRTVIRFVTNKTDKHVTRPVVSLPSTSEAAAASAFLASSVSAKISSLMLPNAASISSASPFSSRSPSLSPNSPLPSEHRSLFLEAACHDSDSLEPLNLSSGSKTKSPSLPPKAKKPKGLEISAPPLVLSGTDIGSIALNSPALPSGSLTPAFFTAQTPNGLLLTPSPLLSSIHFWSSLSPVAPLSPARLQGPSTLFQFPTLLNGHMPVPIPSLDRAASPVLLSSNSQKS
# In short: as §1
# Sequence of SPIB (Q01892 whole entry): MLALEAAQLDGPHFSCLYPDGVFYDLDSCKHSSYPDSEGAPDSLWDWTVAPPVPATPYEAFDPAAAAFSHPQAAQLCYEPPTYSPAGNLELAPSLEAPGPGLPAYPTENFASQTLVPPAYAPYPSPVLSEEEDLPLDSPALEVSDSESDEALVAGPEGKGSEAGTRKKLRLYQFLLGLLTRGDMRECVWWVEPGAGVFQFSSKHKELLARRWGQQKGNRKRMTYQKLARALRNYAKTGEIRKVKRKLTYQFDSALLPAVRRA
# Sequence of ELF1 (P32519 whole entry): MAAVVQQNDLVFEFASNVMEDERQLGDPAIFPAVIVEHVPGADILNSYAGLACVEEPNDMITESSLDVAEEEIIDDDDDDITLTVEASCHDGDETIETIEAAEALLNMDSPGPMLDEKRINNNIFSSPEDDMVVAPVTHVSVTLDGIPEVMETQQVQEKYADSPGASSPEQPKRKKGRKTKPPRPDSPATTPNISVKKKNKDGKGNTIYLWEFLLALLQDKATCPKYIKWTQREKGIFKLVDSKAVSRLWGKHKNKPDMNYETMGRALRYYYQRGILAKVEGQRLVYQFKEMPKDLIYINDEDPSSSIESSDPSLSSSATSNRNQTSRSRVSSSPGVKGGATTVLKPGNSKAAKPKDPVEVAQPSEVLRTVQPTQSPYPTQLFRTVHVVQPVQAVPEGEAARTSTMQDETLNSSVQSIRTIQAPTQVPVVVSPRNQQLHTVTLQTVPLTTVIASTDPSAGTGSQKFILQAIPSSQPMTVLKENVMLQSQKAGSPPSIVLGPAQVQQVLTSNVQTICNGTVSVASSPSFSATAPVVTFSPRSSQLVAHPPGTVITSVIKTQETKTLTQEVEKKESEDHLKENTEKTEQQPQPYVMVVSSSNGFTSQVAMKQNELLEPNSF
sequence,measurement,setting,value
CTCCAC,binding signal,FLI1,"1.56 fold enrichment (6-mer frequency, TF over GST control)"
same,binding signal,ELK1,"1.41 fold enrichment (6-mer frequency, TF over GST control)"
same,binding signal,GABPA,"1.46 fold enrichment (6-mer frequency, TF over GST control)"
same,binding signal,ERG,"1.37 fold enrichment (6-mer frequency, TF over GST control)"
same,binding signal,ELF1,"1.38 fold enrichment (6-mer frequency, TF over GST control)"
same,binding signal,EHF,"1.32 fold enrichment (6-mer frequency, TF over GST control)"
same,binding signal,SPI1,"1.55 fold enrichment (6-mer frequency, TF over GST control)"
same,binding signal,SPIB,"1.32 fold enrichment (6-mer frequency, TF over GST control)"
same,binding signal,ELK3,"1.54 fold enrichment (6-mer frequency, TF over GST control)"
